The results in this text go back to PubChem BioAssay (EPA / NIEHS).

Activity calls are given as the source filed them. Rule for the calls: active = hit-call score of the fitted dose curve at least 0.9, where 1 is the maximum; inactive = score below 0.9.

The nature of experiment [1]: APR_HepG2_P-H2AX_72hr: Apredica 72-hour HepG2 Assay for H2AX Phosphorylation (AID 2282916).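 Note: phospho-histone H2A.x immunostain intensity per cell marking DNA damage.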 The conditions noted are these: imaging, actives raise or lower the signal. The essentials:
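Phospho-histone H2A.x immunofluorescence, multiplexed with Hoechst and c-Jun, quantified by high-content imaging. Compounds applied to HepG2 for 72 h across ten concentrations (0.39–200 uM, 0.5% DMSO), in duplicate; DMSO baseline.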

Experiment [2] is described as follows: APR_HepG2_MitoMembPot_72hr: Apredica 72-hour HepG2 Assay for Mitochondrial Membrane Potential (AID 2282917). The following applies: imaging, actives raise or lower the signal. The essentials:
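HepG2 cells dosed 72 hr with compound at 0.39–200 uM in duplicate, 0.5% v/v DMSO final. Mitochondria stained with 250 nM MitoTracker Red CMXRos for 30 min before formaldehyde fixation, imaged by high-content fluorescence; bidirectional fit versus DMSO.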

Experiment [3] is described as follows: APR_HepG2_MitoticArrest_72hr: Apredica 72-hour HepG2 Assay for Mitotic Arrest (AID 2282918). The conditions noted are these: high-content imaging, actives raise or lower the signal. An outline of the steps:
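High-content imaging of fixed human HepG2 cells after 72 h compound exposure (0.39–200 uM, duplicates, 0.5% DMSO); mitotic arrest scored from phospho-histone H3 and nuclear Hoechst staining relative to DMSO.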

Experiment [4] is described as follows: APR_HepG2_MicrotubuleCSK_72hr: Apredica 72-hour HepG2 Assay for Microtubule CSK Stabilty (AID 2282919). The following applies: HepG2 microtubule cytoskeleton, high-content imaging, actives raise or lower the signal. The essentials:
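HepG2, 72 hr cmpd exposure, 0.39–200 uM (10 pts, duplicate), 0.5% DMSO. 3.7% formaldehyde fix, 0.5% Triton perm, anti-alpha-tubulin/Cy5 plus Hoechst. HCS fluorescence intensity; bidirectional fit vs DMSO baseline; taxol as positive control.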

A short description of experiment [5]: APR_HepG2_P-H2AX_24hr: Apredica 24-hour HepG2 Assay for H2AX Phosphorylation (AID 2282920). The following applies: high-content imaging, actives raise or lower the signal. An outline of the steps: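 High-content imaging of phospho-histone H2A.x immunofluorescence, nuclei counterstained with Hoechst 33342, in fixed HepG2 cells. Compounds ran 0.39–200 uM in duplicate for 24 h, final DMSO 0.5%. Signal change fitted both directions against DMSO.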

Experiment [6] can be described thus: APR_HepG2_StressKinase_72hr: Apredica 72-hour HepG2 Assay for Stress Kinase (AID 2282921). The following applies: HepG2 stress kinase (phospho-c-Jun) imaging, actives raise or lower the signal. The essentials: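 Stress kinase signal is phospho-c-Jun immunofluorescence (1:500 primary, Cy3 secondary) in fixed, permeabilized human HepG2 cells imaged at 20x. Exposure lasted 72 hr over ten concentrations from 0.39 to 200 uM, 0.5% DMSO, in duplicate. Bidirectional fit versus DMSO.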

Experiment [7] in a line: APR_HepG2_StressKinase_24hr: Apredica 24-hour HepG2 Assay for Stress Kinase (AID 2282922). The following applies: HepG2 stress kinase (phospho-c-Jun) imaging, actives raise or lower the signal. The essentials:
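Read-out: phospho-c-Jun immunofluorescence (Cy3 secondary) quantified by high-content imaging at 20x, nuclei defined by Hoechst 33342. Human HepG2 liver cells dosed 24 hr, 0.39–200 uM, DMSO 0.5% v/v; gain or loss of signal fitted relative to DMSO.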

A short description of experiment [8]: APR_HepG2_p53Act_72hr: Apredica 72-hour HepG2 Assay for p53 Activation (AID 2282923).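 Note: average cellular p53 protein immunofluorescence intensity in HepG2 cells.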 The following applies: high-content imaging, actives raise or lower the signal. An outline of the steps:
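After 72 h with compound (ten points, 0.39 to 200 uM, final DMSO 0.5% v/v), fixed HepG2 cells were labelled with sheep anti-p53 and Hoechst 33342 and imaged; gain or loss versus DMSO scored.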

Experiment [9] can be described thus: APR_HepG2_MitoMass_72hr: Apredica 72-hour HepG2 Assay for Mitochondrial Mass (AID 2282924).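 Note: MitoTracker Red CMXRos stain intensity per cell imaged as mitochondrial mass.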 The conditions noted are these: high-content imaging, actives raise or lower the signal. An outline of the steps: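 Read-out: MitoTracker Red fluorescence intensity from automated imaging (20x, six fields per well) in human HepG2 liver cells. Dosing ran 72 hr, 0.39–200 uM, 0.5% DMSO; bidirectional curve fitting versus DMSO baseline.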

A short description of experiment [10]: APR_HepG2_NuclearSize_72hr: Apredica 72-hour HepG2 Assay for Nuclear Size (AID 2282925). The conditions noted are these: high-content imaging, actives raise or lower the signal. The essentials: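 Read-out: nuclear diameter from Hoechst 33342 images (ArrayScan, 20x, six fields/well), via cell-cycle image analysis. HepG2 were dosed 0.39–200 uM for 72 hr in 0.5% DMSO. Bidirectional fit relative to DMSO.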

Experiment [11] in a line: ATG_CRE_CIS: Attagene CIS-FACTORIAL HepG2 Assay for human cAMP Responsive Element (CRE) binding protein 3 (AID 2282926). The conditions noted are these: HepG2 CRE cis-reporter, Attagene multiplexed mRNA; actives raise or lower the signal. The essentials: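 Endogenous transcription factor activity read via CRE-regulated reporter transcripts in transfected HepG2 cells. After 24 h exposure, RNA was reverse-transcribed, amplified, fluorescently labelled and sized by capillary electrophoresis; gain or loss fitted against DMSO.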

In experiment [12] the target is CCAAT/enhancer-binding protein beta (Homo sapiens) (UniProt P17676). Put plainly: ATG_C_EBP_CIS: Attagene CIS-FACTORIAL HepG2 Assay for human CCAAT/Enhancer Binding Protein (C/EBP) beta (AID 2282927). The conditions noted are these: HepG2 Attagene cis-factorial transcription factor reporter; actives raise or lower the signal. The essentials:
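HepG2, transient MRTU transfection, 24 h treatment. RT-PCR plus CE fluorescence; DMSO negative control, bidirectional fit.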

Experiment [13] in a line: ATG_CMV_CIS: Attagene CIS-FACTORIAL HepG2 Assay for human CMV (Internal Marker) (AID 2282928).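 Note: endpoint acts as a background internal control marker rather than a target.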 The conditions noted are these: HepG2 CMV promoter reporter, transcription factor profiling; actives raise or lower the signal. An outline of the steps: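 Fluorescence intensity of RT-PCR-derived reporter fragments, resolved by capillary electrophoresis, gives the signal. HepG2 liver cells bearing transfected cis-element reporters were treated 24 h; activity in either direction was fit relative to DMSO-treated controls.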

A short description of experiment [14]: ATG_AP_1_CIS: Attagene CIS-FACTORIAL HepG2 Assay for human Activator Protein 1 (AP-1) (AID 2282931). The conditions noted are these: HepG2 Attagene cis-factorial AP-1 reporter mRNA; actives raise or lower the signal. An outline of the steps:
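We transfected HepG2 cells transiently with a set of cis-regulated reporter transcription units, dosed them for 24 h, and quantified reporter mRNA via RT-PCR and capillary electrophoresis, scoring gain or loss of signal relative to DMSO.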

The nature of experiment [15]: ATG_AP_2_CIS: Attagene CIS-FACTORIAL HepG2 Assay for human Activator Protein 2 (AP-2) (AID 2282932). The conditions noted are these: HepG2 AP-2 cis-reporter, Attagene transcription factor profiling; actives raise or lower the signal. The essentials: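 Liver-derived HepG2 line, cis-reporter system measuring endogenous factors; 24 h dosing; reporter mRNA detected by fluorescent RT-PCR and capillary electrophoresis.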

Experiment [16] can be described thus: ATG_BRE_CIS: Attagene CIS-FACTORIAL HepG2 Assay for human Bone Morphogenetic Protein (BMP) Response Element (BRE) (AID 2282933). The following applies: HepG2 BMP response element reporter, Attagene transcription factor profiling; actives raise or lower the signal. An outline of the steps:
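HepG2 cells transiently transfected with CIS reporter units (endogenous TF activity, BMP response element), dosed 24 h. Reporter mRNA quantified by RT-PCR, fluorescent labelling and capillary electrophoresis; bidirectional fit vs DMSO baseline.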

Experiment [17] concerns the target Retinoic acid receptor alpha (Homo sapiens) (UniProt P10276). Put plainly: ATG_DR5_RAR_CIS: Attagene CIS-FACTORIAL HepG2 Assay for human Retinoic Acid Receptor Alpha (RARE), DR5 submotif (AID 2282934). The following applies: HepG2 Attagene cis-factorial RARE DR5 reporter, mRNA; actives raise or lower the signal. The essentials: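 After 24 h of chemical exposure, transiently transfected HepG2 cells were lysed for total RNA; the DR5-regulated reporter transcript was quantified via RT-PCR and capillary electrophoresis, with activity fitted bidirectionally against DMSO.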

Experiment [18] can be described thus: ATG_DR4_LXR_CIS: Attagene CIS-FACTORIAL HepG2 Assay for human Liver X Receptor (LXR), DR4 submotif (AID 2282929). The conditions noted are these: HepG2 Attagene DR4 cis-reporter, mRNA transcription; actives raise or lower the signal. The essentials: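 Transiently transfected HepG2 liver cells; cis-regulated reporters; 24 h dosing. RT-PCR plus CE read-out of reporter mRNA. DMSO baseline, bidirectional curve fitting.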

Experiment [19] concerns the target Aryl hydrocarbon receptor (Homo sapiens) (UniProt P35869). The experiment can be described thus: ATG_Ahr_CIS: Attagene CIS-FACTORIAL HepG2 Assay for human Aryl Hydrocarbon Receptor (Ahr) (AID 2282930). The conditions noted are these: HepG2 AhR cis-factorial reporter transcription; actives raise or lower the signal. The essentials:
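Endogenous factor activity is tracked through cis-promoter reporter units transfected into HepG2 cells. Transcript levels at 24 h are read by fluorescent RT-PCR and capillary electrophoresis, with activity in either direction scored relative to DMSO.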

Chain of CCAAT/enhancer-binding protein beta (Homo sapiens) (P17676 whole entry, looked up): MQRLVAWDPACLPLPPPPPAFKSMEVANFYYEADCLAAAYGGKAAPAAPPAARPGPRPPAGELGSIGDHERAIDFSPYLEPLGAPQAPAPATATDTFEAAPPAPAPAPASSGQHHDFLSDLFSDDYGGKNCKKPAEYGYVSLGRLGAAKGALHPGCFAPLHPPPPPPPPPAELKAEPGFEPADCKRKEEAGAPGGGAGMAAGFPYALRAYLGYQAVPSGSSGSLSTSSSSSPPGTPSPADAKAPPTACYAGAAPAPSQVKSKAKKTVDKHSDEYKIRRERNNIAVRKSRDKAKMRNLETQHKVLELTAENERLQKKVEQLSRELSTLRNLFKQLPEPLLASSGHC
Chain of Aryl hydrocarbon receptor (Homo sapiens) (P35869 whole entry, looked up): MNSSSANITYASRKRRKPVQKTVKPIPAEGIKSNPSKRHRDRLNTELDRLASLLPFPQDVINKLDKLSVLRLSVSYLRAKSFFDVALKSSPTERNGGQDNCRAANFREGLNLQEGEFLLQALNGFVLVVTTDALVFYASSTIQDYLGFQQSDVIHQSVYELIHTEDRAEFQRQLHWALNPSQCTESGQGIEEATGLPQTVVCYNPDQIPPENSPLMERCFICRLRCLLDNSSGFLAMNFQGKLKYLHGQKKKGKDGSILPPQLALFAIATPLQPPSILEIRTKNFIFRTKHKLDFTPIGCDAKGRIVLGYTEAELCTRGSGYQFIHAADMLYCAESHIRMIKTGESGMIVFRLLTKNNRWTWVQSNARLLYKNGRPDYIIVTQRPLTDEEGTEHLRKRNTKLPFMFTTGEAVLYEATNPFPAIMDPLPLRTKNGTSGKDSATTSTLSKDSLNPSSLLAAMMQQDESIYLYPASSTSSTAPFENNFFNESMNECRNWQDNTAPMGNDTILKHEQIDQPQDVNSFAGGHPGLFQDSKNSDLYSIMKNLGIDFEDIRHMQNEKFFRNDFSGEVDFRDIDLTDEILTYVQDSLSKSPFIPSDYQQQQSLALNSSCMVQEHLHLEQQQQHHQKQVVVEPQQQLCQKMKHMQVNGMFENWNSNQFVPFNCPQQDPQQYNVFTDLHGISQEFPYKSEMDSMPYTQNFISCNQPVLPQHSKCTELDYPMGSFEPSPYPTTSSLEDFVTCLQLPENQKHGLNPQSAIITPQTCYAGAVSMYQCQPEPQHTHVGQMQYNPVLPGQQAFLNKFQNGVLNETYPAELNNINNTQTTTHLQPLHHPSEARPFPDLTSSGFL
Chain of Retinoic acid receptor alpha (Homo sapiens) (P10276 whole entry, looked up): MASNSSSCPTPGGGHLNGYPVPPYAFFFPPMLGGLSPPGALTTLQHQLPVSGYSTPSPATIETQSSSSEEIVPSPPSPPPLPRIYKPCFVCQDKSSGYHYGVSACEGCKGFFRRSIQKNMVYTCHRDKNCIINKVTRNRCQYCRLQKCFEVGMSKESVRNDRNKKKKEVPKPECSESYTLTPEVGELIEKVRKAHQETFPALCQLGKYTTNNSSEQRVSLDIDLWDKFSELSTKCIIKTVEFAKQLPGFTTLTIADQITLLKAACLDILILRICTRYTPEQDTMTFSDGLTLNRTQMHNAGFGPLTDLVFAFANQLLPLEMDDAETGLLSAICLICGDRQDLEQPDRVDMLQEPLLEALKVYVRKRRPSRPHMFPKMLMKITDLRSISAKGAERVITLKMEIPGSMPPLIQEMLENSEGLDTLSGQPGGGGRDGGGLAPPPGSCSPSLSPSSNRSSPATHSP

Consider `COc1nn(CSP(=S)(OC)OC)c(=O)s1`, for which the result in experiment [1], in [2], in experiment [3], in [4], in experiment [5] and in experiment [6] was inactive. The outcome in [7], in experiment [8], in [9], in [10], in [11] and in experiment [12] was inactive. In addition, the compound was classed as inactive in experiment [13], in experiment [14], in experiment [15], in experiment [16] and in experiment [17].

One may read the AC50 as the concentration at which the activity in the assay is half-maximal. On to `Cc1[nH]c(=O)n(C(C)(C)C)c(=O)c1Cl`, for which the call in experiment [1], in experiment [2], in experiment [3], in [4], in experiment [5] and in experiment [6] was inactive. Moreover, the outcome in experiment [7], in experiment [9], in [10], in experiment [13], in [18] and in experiment [19] was inactive. Further, the compound was classed as inactive in experiment [14], in experiment [15] and in experiment [17]. The AC50 in experiment [11] is 30.3 µM (active); in experiment [12], 31.3 µM (active); in experiment [16], 50.5 µM (active).

Regarding `O=C(O)COc1ccc(Cl)cc1Cl`, the outcome in experiment [1], in experiment [2], in experiment [3], in experiment [4], in experiment [5] and in experiment [6] was inactive. For the same compound, the outcome in experiment [7], in experiment [8], in experiment [9], in [10], in [11] and in experiment [12] was inactive. In addition, the compound was called inactive in experiment [13], in experiment [14], in [15] and in [16].

`CCS(=O)(=O)c1cccnc1S(=O)(=O)NC(=O)Nc1nc(OC)cc(OC)n1`: the outcome in experiment [1], in experiment [2], in experiment [3], in [4], in [5] and in experiment [6] was inactive. Also, the compound was called inactive in experiment [7], in [8], in experiment [9], in [10], in [11] and in [12]. Moreover, the call in [13], in experiment [14], in experiment [15], in experiment [16] and in [17] was inactive.

On to `COP(=S)(OC)Oc1ccc([N+](=O)[O-])cc1`, for which the compound was classed as inactive in [1], in [2], in experiment [3], in experiment [4], in experiment [5] and in experiment [6]. Besides, the compound was classed as inactive in [7], in experiment [8], in [9], in experiment [10], in experiment [11] and in experiment [12]. Moreover, the call in experiment [13], in [14], in experiment [15], in experiment [16] and in experiment [17] was inactive.

With `C[C@H]1[C@H](c2ccc(Cl)cc2)SC(=O)N1C(=O)NC1CCCCC1`, the outcome in [1], in experiment [3], in experiment [5], in [6], in [7] and in experiment [8] was inactive. In addition, the compound was classed as inactive in experiment [9], in experiment [10], in experiment [11], in experiment [12], in [19] and in [15]. For the same compound, in experiment [17], the outcome was inactive. The AC50 in [2] was 100 µM (active); in experiment [4], 44.5 µM (active); in [13] it was 13.8 µM (active); in experiment [14] it was 23.1 µM (active); in experiment [16], 17.7 µM (active).

For the compound `CNC(=O)CSP(=S)(OC)OC`, the compound was classed as inactive in experiment [1], in [2], in [3], in experiment [4], in experiment [5] and in experiment [6]. For the same compound, the compound was called inactive in [7], in experiment [9], in experiment [10], in experiment [11], in experiment [12] and in experiment [13]. The compound was called inactive in experiment [18], in experiment [14], in experiment [15] and in experiment [16].

As to `CCOc1nc(NC)nc(NC(=O)NS(=O)(=O)c2ccccc2C(=O)OC)n1`, the compound was called inactive in [1], in experiment [2], in experiment [3], in [4], in experiment [5] and in [6]. Also, the result in experiment [7], in experiment [8], in experiment [9], in [10], in experiment [11] and in [12] was inactive. For the same compound, the call in experiment [13], in experiment [19], in [14], in experiment [15], in experiment [16] and in experiment [17] was inactive.
